Measurements taken from PubChem BioAssay (Tox21).
Several values for one entry are separate records, joined by “and”; a condition that tells them apart may be missing. Equal values may be shown once. Results filed as inconclusive are left out. A call without a number means that no potency is given here. Where a structure was tested more than once in an assay, its records may differ in their call. Activity calls are given as the source filed them. Unless noted, calls follow the shape of the full dose curve.

What was measured:
[1] = Nuclear factor erythroid 2-related factor 2/antioxidant responsive element (Nrf2/ARE) small molecule agonists: qHTS cell viability counter screen in human keratinocytes (AID 1919968; active = well fitted curve in the direction sought with a large enough effect in the repeat runs; an effect the other way counts as inactive or inconclusive; also: nearly all actives have a fitted effect of over 55% in size; also: potency is read from the fitted curve at half-maximal effect)
Outline: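 Measured as CellTiter-Fluor fluorescence, this readout tracks cytotoxicity in the same wells as the ARE-luciferase screen. HaCaT reporter cells (1,500/well) received compounds after a 5 h pre-incubation and were exposed for 23 h.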

[2] = Nuclear factor erythroid 2-related factor 2/antioxidant responsive element (Nrf2/ARE) small molecule agonists: luciferase reporter gene qHTS assay in human keratinocytes (AID 1919969); also: nearly all actives have a fitted effect of over 35% in size; also: potency is read from the fitted curve at half-maximal effect
[3] = target: Gonadotropin-releasing hormone receptor (Homo sapiens) (UniProt P30968); assay: Human gonadotropin-releasing hormone receptor (GnRHR) small molecule agonists, calcium flux assay in GnRHR-HEK293 cells (AID 1920063); also: nearly all actives have a fitted effect of over 35% in size
Gonadotropin-releasing hormone receptor (Homo sapiens), sequence (P30968 whole entry, looked up): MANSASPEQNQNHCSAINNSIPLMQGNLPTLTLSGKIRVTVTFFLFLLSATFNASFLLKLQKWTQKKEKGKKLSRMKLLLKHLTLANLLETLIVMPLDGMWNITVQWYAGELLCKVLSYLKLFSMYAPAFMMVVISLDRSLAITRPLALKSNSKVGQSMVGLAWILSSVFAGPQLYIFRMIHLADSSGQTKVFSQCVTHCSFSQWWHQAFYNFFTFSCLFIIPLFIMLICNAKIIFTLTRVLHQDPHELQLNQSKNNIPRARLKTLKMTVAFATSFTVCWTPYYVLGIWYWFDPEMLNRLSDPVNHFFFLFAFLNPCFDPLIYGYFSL
Outline: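 Fluorescence kinetics (480 nm excitation, 540 nm emission; 3 min, 1 s steps) report calcium mobilisation in human GnRHR-HEK293 cells in agonist mode. Dye incubation: 1 h, 37 C.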

[4] = target: KiSS-1 receptor (Homo sapiens) (UniProt Q969F8); assay: Human kisspeptin (KISS1R) small molecule agonists, calcium flux assay in KISS1R-HEK293 cells (AID 1920064; active = well fitted curve in the direction sought with a large enough effect in the repeat runs; an effect the other way counts as inactive or inconclusive)
KiSS-1 receptor (Homo sapiens), sequence (Q969F8 whole entry, looked up): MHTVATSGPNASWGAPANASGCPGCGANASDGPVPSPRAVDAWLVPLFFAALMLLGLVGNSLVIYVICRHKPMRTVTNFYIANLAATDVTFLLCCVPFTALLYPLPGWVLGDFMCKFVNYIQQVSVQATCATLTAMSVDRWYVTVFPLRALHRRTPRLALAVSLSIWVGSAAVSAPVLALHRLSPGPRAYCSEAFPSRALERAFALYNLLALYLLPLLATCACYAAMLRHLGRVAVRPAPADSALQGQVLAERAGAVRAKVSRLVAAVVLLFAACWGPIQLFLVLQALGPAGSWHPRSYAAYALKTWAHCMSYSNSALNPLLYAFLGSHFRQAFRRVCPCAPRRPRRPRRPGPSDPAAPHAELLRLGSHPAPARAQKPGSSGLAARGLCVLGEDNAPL
Outline: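 Measures KISS1R agonism through calcium-sensitive dye fluorescence in stably transfected HEK293 cells, read for 3 min after pin-tool compound delivery; 15-point titrations in triplicate.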

[5] = G protein-coupled receptor (GPCR) small molecule agonists, calcium flux assay: HEK293 wild type cell line counter screen (AID 1920065)
Outline: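 Readout: fluorescence at 480 nm excitation/540 nm emission, sampled at 1 s intervals for 3 min. Cells had been cultured 18 h, then dye-loaded 1 h at 37 C before compound or ATP addition.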

[6] = p53 small molecule agonists, cell-based qHTS assay with rat liver microsomes (AID 1963578)
Outline: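 Read-out is beta-lactamase reporter fluorescence (LiveBLAzer, 2 h, room temperature, dark) in p53RE-bla cells treated 16 h at 37 C with compound, rat liver microsomes and NADPH, both 0.5 mg/mL final.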

[7] = p53 small molecule agonists, cell-based qHTS assay with human liver microsomes: qHTS cell viability counter screen (AID 1963579); also: nearly all actives have a fitted effect of over 45% in size; also: potency is read from the fitted curve at half-maximal effect
Outline: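 Cells carrying the p53 response-element beta-lactamase reporter are treated for 16 h at 37 C with test compounds in the presence of human liver microsomes and NADPH (both 0.5 mg/mL final); ATP-based CellTiter-Glo luminescence then reports viability.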

[8] = p53 small molecule agonists, cell-based qHTS assay with rat liver microsomes: qHTS cell viability counter screen (AID 1963580); also: nearly all actives have a fitted effect of over 45% in size; also: potency is read from the fitted curve at half-maximal effect
Outline: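 p53RE-bla HCT-116 cells (4,000/well) rested 5 h at 37 C, then given Tox21 compounds in DMSO with rat liver microsomes (0.5 mg/mL final) plus NADPH (0.5 mg/mL final) for 16 h at 37 C. Viability read by CellTiter-Glo luminescence after 30 min at room temperature.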

[9] = p53 small molecule agonists, cell-based qHTS assay: qHTS cell viability counter screen (AID 1963581); also: nearly all actives have a fitted effect of over 45% in size; also: potency is read from the fitted curve at half-maximal effect
Outline: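 In the same plates used for the p53 bla reporter, HCT-116 cells given compounds for 16 h at 37 C received CellTiter-Glo; luminescence was recorded 30 min later at room temperature.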

[10] = target: 5-hydroxytryptamine receptor 2A (Homo sapiens) (UniProt P28223); assay: 5-hydroxytryptamine receptor 2A (HTR2A) small molecule antagonists, cell-based qHTS assay (AID 1963586); also: nearly all actives have a fitted effect of over 45% in size; also: potency is read from the fitted curve at half-maximal effect
5-hydroxytryptamine receptor 2A (Homo sapiens), sequence (P28223 whole entry, looked up): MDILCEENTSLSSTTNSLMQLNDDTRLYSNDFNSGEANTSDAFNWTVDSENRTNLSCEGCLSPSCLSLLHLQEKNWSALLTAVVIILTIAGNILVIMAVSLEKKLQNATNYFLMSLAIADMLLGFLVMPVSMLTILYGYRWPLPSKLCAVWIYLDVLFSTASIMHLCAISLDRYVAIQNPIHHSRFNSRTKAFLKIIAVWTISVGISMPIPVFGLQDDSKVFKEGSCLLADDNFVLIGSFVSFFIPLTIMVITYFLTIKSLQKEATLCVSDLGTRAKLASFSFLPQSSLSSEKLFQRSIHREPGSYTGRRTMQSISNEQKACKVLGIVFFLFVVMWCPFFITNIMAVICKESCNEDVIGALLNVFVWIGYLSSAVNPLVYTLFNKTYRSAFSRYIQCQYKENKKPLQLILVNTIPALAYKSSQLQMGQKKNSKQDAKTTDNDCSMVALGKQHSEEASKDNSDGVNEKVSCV
Outline: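 Antagonist-mode intracellular calcium assay: DOI (4 nM) added after 5 min compound pre-incubation at room temperature to dye-loaded HTR2A-CHO cells. Fluorescence followed for 3 min, sampled every second.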

[11] = target: 5-hydroxytryptamine receptor 2A (Homo sapiens) (UniProt P28223); assay: 5-hydroxytryptamine receptor 2A (HTR2A) small molecule agonists, cell-based qHTS assay (AID 1963587); also: nearly all actives have a fitted effect of over 30% in size; also: potency is read from the fitted curve at half-maximal effect
Outline: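 HTR2A-CHO cells, plated 18 h at 37 C/5% CO2, dye-loaded 1 h at 37 C; compounds in DMSO added by pin tool (agonist mode). Intracellular calcium flux read as kinetic fluorescence on FDSS over 2 min at 1 s intervals.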

[12] = target: Muscarinic acetylcholine receptor M1 (Homo sapiens) (UniProt P11229); assay: Cholinergic receptor muscarinic 1 (CHRM1) small molecule antagonists, cell-based qHTS assay (AID 1963588); also: nearly all actives have a fitted effect of over 40% in size; also: potency is read from the fitted curve at half-maximal effect
Muscarinic acetylcholine receptor M1 (Homo sapiens), sequence (P11229 whole entry, looked up): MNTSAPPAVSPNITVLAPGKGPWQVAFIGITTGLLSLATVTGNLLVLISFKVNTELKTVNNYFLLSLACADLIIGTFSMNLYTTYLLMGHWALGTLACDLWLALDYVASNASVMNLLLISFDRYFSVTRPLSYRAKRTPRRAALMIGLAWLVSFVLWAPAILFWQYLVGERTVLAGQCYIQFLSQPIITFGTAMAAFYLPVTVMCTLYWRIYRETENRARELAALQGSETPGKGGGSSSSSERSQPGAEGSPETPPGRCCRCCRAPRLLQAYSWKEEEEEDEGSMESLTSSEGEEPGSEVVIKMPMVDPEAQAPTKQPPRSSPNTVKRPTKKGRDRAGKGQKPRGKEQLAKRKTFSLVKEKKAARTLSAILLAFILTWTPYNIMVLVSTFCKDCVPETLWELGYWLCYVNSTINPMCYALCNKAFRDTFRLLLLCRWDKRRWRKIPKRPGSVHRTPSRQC
Outline: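 CHRM1-CHO calcium-flux assay, antagonist mode. Cells were seeded 18 h, dye-loaded 1 h at 37 C and given compound for 5 min at RT, then acetylcholine was added at 50nM. FDSS fluorescence was read 3 min; 15 concentrations, three runs.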

[13] = target: Muscarinic acetylcholine receptor M1 (Homo sapiens) (UniProt P11229); assay: Cholinergic receptor muscarinic 1 (CHRM1) small molecule agonists, cell-based qHTS assay (AID 1963589); also: nearly all actives have a fitted effect of over 35% in size
Outline: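 Each compound was tested at 15 concentrations across three independent runs on dye-loaded CHO cells stably expressing human CHRM1, reading intracellular calcium fluorescence kinetically at 1 sec intervals.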

[14] = target: Beta-2 adrenergic receptor (Homo sapiens) (UniProt P07550); assay: Adrenergic beta2 receptor (ADRB2) small molecule antagonists, cell-based qHTS assay (AID 1963592); also: nearly all actives have a fitted effect of over 50% in size; also: potency is read from the fitted curve at half-maximal effect
Beta-2 adrenergic receptor (Homo sapiens), sequence (P07550 whole entry, looked up): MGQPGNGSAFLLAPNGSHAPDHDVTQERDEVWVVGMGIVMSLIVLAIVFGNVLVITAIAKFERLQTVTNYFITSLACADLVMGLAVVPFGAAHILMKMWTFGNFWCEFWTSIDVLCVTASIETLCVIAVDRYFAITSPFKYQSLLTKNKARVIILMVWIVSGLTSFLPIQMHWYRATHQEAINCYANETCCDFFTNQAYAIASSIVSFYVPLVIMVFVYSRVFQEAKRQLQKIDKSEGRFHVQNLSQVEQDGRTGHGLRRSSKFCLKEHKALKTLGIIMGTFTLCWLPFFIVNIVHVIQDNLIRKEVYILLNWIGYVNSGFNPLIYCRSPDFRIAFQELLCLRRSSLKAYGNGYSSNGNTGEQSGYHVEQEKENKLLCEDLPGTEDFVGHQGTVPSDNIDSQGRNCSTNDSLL
Outline: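 Cells (CHO, stable ADRB2 overexpression) incubated 18-20hr at 37C; compounds added from DMSO; agonist mix (1nM isoproterenol, 100uM IBMX, 25uM Ro-20-1724) added; 0.5hr RT; d2-cAMP and anti-cAMP-cryptate added; 1hr RT; 665/615 nm read.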

[15] = target: Beta-2 adrenergic receptor (Homo sapiens) (UniProt P07550); assay: Adrenergic beta2 receptor (ADRB2) small molecule agonists, cell-based qHTS assay (AID 1963593);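 also: CHO cells stably overexpressing human ADRB2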
Outline: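 CHO cells stably over-expressing ADRB2 were plated overnight at 37C, then dosed with compounds plus a stimulation mix containing 100uM IBMX and 25uM Ro-20-1724 for 0.5hr at room temperature. cAMP was measured by HTRF competition, 1hr.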

[16] = target: D(2) dopamine receptor (Homo sapiens) (UniProt P14416); assay: Dopamine D2 receptor (DRD2) small molecule agonists, cell-based qHTS assay (AID 1963594); also: nearly all actives have a fitted effect of over 35% in size
D(2) dopamine receptor (Homo sapiens), sequence (P14416 whole entry, looked up): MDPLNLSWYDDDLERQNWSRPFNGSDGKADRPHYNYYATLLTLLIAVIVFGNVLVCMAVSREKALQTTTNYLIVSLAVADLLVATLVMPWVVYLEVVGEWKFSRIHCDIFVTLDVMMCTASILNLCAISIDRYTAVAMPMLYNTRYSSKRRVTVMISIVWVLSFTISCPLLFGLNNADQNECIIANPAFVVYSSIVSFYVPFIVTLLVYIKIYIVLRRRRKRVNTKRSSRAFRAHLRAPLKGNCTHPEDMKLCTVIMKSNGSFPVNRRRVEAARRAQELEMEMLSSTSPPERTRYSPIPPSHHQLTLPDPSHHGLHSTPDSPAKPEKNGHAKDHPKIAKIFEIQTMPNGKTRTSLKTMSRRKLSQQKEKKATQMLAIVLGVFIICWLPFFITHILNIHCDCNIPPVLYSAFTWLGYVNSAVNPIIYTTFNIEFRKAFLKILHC
Outline: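 HEK293 cells stably expressing DRD2 were cultured 24 h at 37 C, then given Ro20-1724 (0.1 mM final) and compounds for 10 min at room temperature. NKH477 (200nM) was then added for 30 min. cAMP was read by HTRF.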

[17] = target: D(2) dopamine receptor (Homo sapiens) (UniProt P14416); assay: Dopamine D2 receptor (DRD2) small molecule antagonists, cell-based qHTS assay (AID 1963595; active = well fitted inhibition curve with a large enough effect in the signal ratio in the repeat runs, with a control signal flat; the % refers to the signal ratio)
Outline: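 HEK293 cells stably expressing DRD2 were preincubated with 0.1 mM Ro20-1724, then with compound for 10 min at room temperature. Cells were stimulated with 200 nM NKH477 plus 12 nM quinpirole for 30 min, and cAMP was read by HTRF.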

[18] = p53 small molecule agonists, cell-based qHTS assay (AID 1963582; active = well fitted activation curve with a large enough effect in the signal ratio in the repeat runs, not every such curve was filed as active; the % refers to the signal ratio)
Outline: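 Compounds are pin-transferred in DMSO onto p53RE-bla cells and incubated 16 h at 37 C. The B/G FRET beta-lactamase substrate is then applied for 2 h at RT and fluorescence recorded.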

[19] = cAMP Responsive Elements (CRE) small molecule agonists, cell-based qHTS assay (AID 1963590)
Outline: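 Cell line: CRE-bla HEK 293T; medium DMEM/10% dialyzed FBS/0.1 mM NEAA/1 mM pyruvate/25 mM HEPES; 3 h compound exposure; beta-lactamase FRET readout after 2 h substrate loading at RT.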

[20] = cAMP Responsive Elements (CRE) small molecule antagonists, cell-based qHTS assay (AID 1963591; active = well fitted inhibition curve with a large enough effect in the signal ratio in the repeat runs, not every such curve was filed as active; the % refers to the signal ratio)
Outline: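 Inhibition of NKH477-driven (0.25 uM final) CRE-beta-lactamase signal in HEK293T cells, 3 h compound exposure at 37 °C, detected by FRET substrate fluorescence.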

SMILES | Potency [1] | Potency [2] | Potency [3] | Potency [4] | Potency [5] | Potency [6] | Potency [7] | Potency [8] | Potency [9] | Potency [10] | Potency [11] | Potency [12] | Potency [13] | Potency [14] | Potency [15] | Potency [16] | Potency [17] | Potency [18] | Potency [19] | Potency [20]
C[C@]12CC[C@H]3[C@@H](CC[C@@]45O[C@@H]4C(O)=C(C#N)C[C@]35C)[C@@H]1CC[C@@H]2O | inactive | 68.6 µM (active) and inactive | inactive | inactive | inactive | inactive | inactive | inactive | inactive | inactive | inactive | inactive | inactive | inactive | inactive | inactive | inactive |  |  | 
O=[N+]([O-])c1ccc(Cl)c([N+](=O)[O-])c1 | 24.7 µM (active) and 43.3 µM (active) | 15.6 µM (active) | inactive | inactive | inactive | inactive | 36.9 µM (active) and 40.8 µM (active) | 40.8 µM (active) | 26.1 µM (active) | inactive | inactive | inactive | inactive |  |  | inactive | inactive |  |  | 
C=CCBr | inactive | inactive | inactive | inactive | inactive | inactive |  | inactive | inactive | inactive | inactive | inactive | inactive | inactive | inactive | inactive |  | inactive | inactive | inactive
CCOC(=O)C(O)(c1ccc(Cl)cc1)c1ccc(Cl)cc1 | 61.8 µM (active) | inactive | inactive | inactive | inactive | inactive | inactive | inactive | inactive | 33.8 µM (active) and inactive | 6.99 µM (active) and inactive | 8.48 µM (active) | inactive | 69.3 µM (active) and inactive |  | inactive | inactive | inactive |  | 
Oc1cc(Cl)ccc1Cl | inactive | inactive | inactive | inactive | inactive | inactive | inactive | inactive | inactive | inactive | inactive | inactive |  | inactive | inactive | inactive | inactive | inactive | inactive | inactive
CCOP(=S)(OCC)SCSC(C)(C)C | inactive | inactive | inactive | inactive | inactive |  | inactive | inactive | inactive | inactive | inactive | inactive | inactive | inactive |  | inactive | inactive | inactive | inactive | inactive
Nc1ccc(N)cc1 | inactive | 61.1 µM (active) and 18.8 µM (active) and inactive | inactive | inactive | inactive |  | inactive | inactive | inactive | inactive | inactive | inactive | inactive | inactive | inactive | inactive |  |  | inactive | inactive
C#CC(C)(C)NC(=O)c1cc(Cl)cc(Cl)c1 | inactive | inactive | inactive | inactive | inactive | inactive | inactive | inactive | inactive | inactive | inactive | inactive | inactive | inactive |  | inactive | inactive | inactive | inactive | inactive
CN(C)C(=O)Cl | inactive | inactive | inactive | inactive | inactive |  | inactive | inactive | 45.7 µM (active) and inactive | inactive | inactive | inactive | inactive | inactive | inactive | inactive | inactive |  | inactive | inactive
COC(=O)c1c(C(F)F)nc(C(F)(F)F)c(C2=NCCS2)c1CC(C)C | inactive | inactive | inactive | inactive | inactive | inactive | inactive | inactive | inactive | inactive | inactive | inactive | inactive | inactive |  |  | inactive |  | inactive | inactive
Oc1ccc(Cl)c(Cl)c1 | inactive | inactive | inactive | inactive | inactive | inactive | inactive | inactive | inactive | inactive | inactive | inactive | inactive |  |  | inactive | inactive |  | inactive | inactive
COP(=S)(OC)Oc1ccc(Sc2ccc(OP(=S)(OC)OC)cc2)cc1 | inactive | inactive | inactive | inactive | inactive |  | inactive | inactive | inactive | inactive | inactive | inactive | inactive | inactive |  | inactive | inactive | inactive | inactive | 
COP(=S)(OC)SCN1C(=O)c2ccccc2C1=O | inactive | 61.6 µM (active) and 68.6 µM (active) and inactive | inactive | inactive | inactive |  | inactive | inactive | inactive | inactive | inactive | inactive | inactive | inactive | inactive | inactive | inactive | inactive |  | inactive
